# Screening results (PubChem BioAssay)
# Shown are actives, neighbours in structure and some others; about 3.1% of the full set was active somewhere.
# p53null 32C kill = qHTS Screen for Compounds that Selectively Target Cancer Cells with p53 Mutations: Cytotoxicity of p53 Null Cells at the Permissive Temperature. 55,000 compounds, 0.62% hits. H1299-neo p53 null cells, ATP luminescence, 24 h, 32C. Potency, µM (highest dose often 46.1 µM), for the others: top-dose activity change, negative = cytotoxicity, actives largely listed as cytotoxic;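 further: potency means the concentration at half of the fitted maximal effect; 0% = DMSO only and -100% = full killing by 100 µM tamoxifen; nearly all actives have a fitted effect of over 55% in size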
#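 H1299-neo (p53-null) cells, 600/well, were pre-incubated overnight at 37C, then exposed to compounds at up to 46 uM for 24 hr at 32C. Viability was measured as ATP content by luminescence, and AC50 values came from Hill fits.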
# PMP22 txn prim = Cell-based coincidence reporter assay to measure PMP22 gene transcription in S16 Pmp22-F2sN cells - Primary screen; 43,000 compounds, 2% hits; Potency, µM (highest dose often 57.5 µM), for the others: top-dose activity change, negative = inhibition, hits mostly inhibitors; S16 Pmp22-F2sN Schwann cells, FLuc/NLuc coincidence luminescence, 24 h; active means clear falling dose curves in both reporters; inconclusive means both reporters move, but less clearly or upward; inactive means either reporter flat; the % is the NLuc reporter signal; further: potency means the concentration at half of the fitted maximal effect; on the % scale 0 is the no-effect control and ±100 the full control effect
#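 Reporter cells (S16 Pmp22-F2sN, 500–1,000 per well) exposed to compounds for 24 h, 37C, 5% CO2; lysis with FLuc read after 10 min, then Stop&Glo and NLuc read after 10 min.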
# OvCa metastasis = Primary qHTS assay for Inhibitors of ovarian cancer metastasis using an organotypic tumor microenvironment (TME) model | SKOV3ip1-GFP adhesion/invasion on 3D omental model, fluorescence | Potency, µM (top dose mostly 45.8 µM), for the others: at the highest dose activity change, negative = inhibition, hits mostly inhibitors | 46,000 compounds, 0.1% hits;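 further: potency means the concentration at half of the fitted maximal effect; plate controls were DMSO wells for no effect and tomatine positive control wells for full effect; nearly all actives have a fitted effect of over 65% in size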
#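 qHTS, 4-pt dose (0.36-46 umol/L); SKOV3ip1-GFP, 1,200 cells/well, no FBS; primary omental fibroblast/mesothelial co-culture 48 h pre-grown; 2 h RT + 16 h 37 C; PBS wash, 4% PFA; GFP count 488/509 nm.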
# pS6 MEF inh = Acumen qHTS Assay for Inhibitors of the mTORC1 Signaling Pathway in MEF (Tsc2-/-, p53-/-) Cells: Sytravon | Potency, µM (titrated, usually from 38.3 µM), inactives show at the highest dose activity change, negative = inhibition, actives largely listed as inhibitors | 44,000 compounds, 0.78% hits | Tsc2-/- p53-/- MEF, phospho-rpS6 immunofluorescence/PI, 24 h;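 further: potency means the concentration at half of the fitted maximal effect; plate controls were DMSO for no effect and rapamycin for full effect; nearly all actives have a fitted effect of over 50% in size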
#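 Tsc2-/-, p53-/- mouse embryonic fibroblasts (empty-vector line) exposed to compound 24 hrs at 37 C, fixed, immunostained for phospho-rpS6 and counterstained with propidium iodide. Acumen laser scanning gives % positive cells from Alexa 488/PI ratio, thresholded using 7.5 nM rapamycin; PI count gives viability.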
# S16 viability = Cell viability qHTS assay in S16 Pmp22-F2sN cells | S16 Pmp22-F2sN Schwann cells viability, CellTiter-Glo, 24 h | Potency, µM (doses to about 57.5 µM), without a hit: top-dose activity change, negative = cytotoxicity, usual class: cytotoxic | 43,000 compounds, 0.48% hits | AID 1508642, 2021; further: potency means the concentration at half of the fitted maximal effect; on the % scale 0 is the no-effect control and ±100 the full control effect; nearly all actives have a fitted effect of over 65% in size
#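 Viability was measured by CellTiter-Glo luminescence (15 min, room temperature). This followed 24 h at 37 °C of compound exposure (23 nL pin transfer) in S16 Pmp22-F2sN Schwann cells, 500-1,000 per well.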
# p53null 39C kill = qHTS Screen for Compounds that Selectively Target Cancer Cells with p53 Mutations: Cytotoxicity of p53 Null Cells at the Nonpermissive Temperature; H1299 p53-null (neo) cells, 39C, ATPlite viability, 24 h; Potency, µM (titrated, usually from 46.1 µM), for the others: at the top dose activity, negative = cell killing, most hits filed as cytotoxic; 55,000 compounds, 0.97% hits;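 further: potency means the concentration at half of the fitted maximal effect; 0% = DMSO only and -100% = full killing by 100 µM tamoxifen; nearly all actives have a fitted effect of over 50% in size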
#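 Concentration-response (up to 46 uM) was run for 24 h at the nonpermissive 39C on H1299-p53A138V or H1299-neo cells. ATP content was measured with ATPlite luminescence. AC50 values were Hill-modeled after normalizing between DMSO and 100 uM tamoxifen killing.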
# NLuc sat counter = Biochemical NLuc saturation counterscreen for small molecule modulators of PMP22 gene expression - Nano-Glo assay; 690 compounds, 4% hits; Secreted NLuc enzyme (filtered S16 cell medium), Nano-Glo luminescence; shares compounds with PMP22 txn prim; Potency, µM (highest dose often 57.5 µM), inactives show at the highest dose activity change, negative = inhibition, most hits filed as inhibitors; further: potency means the concentration at half of the fitted maximal effect; on the % scale 0 is the no-effect control and ±100 the full control effect
# NLuc Km ctr = Biochemical coelenterazine-based NLuc counterscreen for small molecule modulators of PMP22 gene expression - Km assay; shares compounds with PMP22 txn prim; secreted NLuc enzyme, coelenterazine luminescence, Km conditions; Potency, µM (top dose mostly 57.5 µM), inactives show at the highest dose activity change, negative = inhibition, actives largely listed as inhibitors; 690 compounds, 5% hits; further: potency means the concentration at half of the fitted maximal effect; on the % scale 0 is the no-effect control and ±100 the full control effect
# FLuc ctr PMP22 = Biochemical FLuc counterscreen for small molecule modulators of PMP22 gene expression. AID 1508640, 2021. shares compounds with PMP22 txn prim. 690 tested, under 10 active. purified P. pyralis FLuc, luminescence, 10 min. Potency, µM (highest dose often 57.5 µM), for inactives: top-dose activity, negative = inhibition, most hits filed as inhibitors; further: % of control where 0% means no effect
# Target sequence (P08659 whole entry, looked up): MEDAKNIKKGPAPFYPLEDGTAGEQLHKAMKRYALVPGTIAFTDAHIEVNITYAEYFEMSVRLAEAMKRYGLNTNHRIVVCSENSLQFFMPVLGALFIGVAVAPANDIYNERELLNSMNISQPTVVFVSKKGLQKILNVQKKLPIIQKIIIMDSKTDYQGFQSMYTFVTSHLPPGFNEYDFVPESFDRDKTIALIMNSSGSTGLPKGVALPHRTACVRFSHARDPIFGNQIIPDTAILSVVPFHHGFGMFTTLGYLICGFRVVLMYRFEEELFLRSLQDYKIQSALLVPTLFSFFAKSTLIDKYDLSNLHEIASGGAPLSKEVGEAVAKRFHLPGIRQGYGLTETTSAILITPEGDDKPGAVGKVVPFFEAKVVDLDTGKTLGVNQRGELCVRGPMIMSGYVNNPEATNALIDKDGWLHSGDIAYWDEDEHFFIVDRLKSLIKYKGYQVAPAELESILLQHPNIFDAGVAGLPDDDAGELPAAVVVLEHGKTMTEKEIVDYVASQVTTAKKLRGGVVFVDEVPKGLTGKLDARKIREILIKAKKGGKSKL
# S16 viab conf = Cell viability qHTS assay in S16 Pmp22-F2sN cells - Confirmatory screen; AID 1508641, 2021; shares compounds with PMP22 txn prim; Potency, µM (doses to about 57.5 µM), inactives show top-dose activity change, negative = viability loss, actives largely listed as cytotoxic; 690 compounds, 7% hits; S16 Schwann cells viability, CellTiter-Glo ATP luminescence, 24 h; further: potency means the concentration at half of the fitted maximal effect; on the % scale 0 is the no-effect control and ±100 the full control effect
# PMP22 txn conf = Cell-based coincidence reporter assay to measure PMP22 gene transcription in S16 Pmp22-F2sN cells - Confirmatory screen; shares compounds with PMP22 txn prim; S16 Schwann cells Pmp22-F2sN, dual luciferase, 24 h; Potency, µM (titrated, usually from 57.5 µM), for inactives: at the top dose activity change, negative = inhibition, usual class: inhibitors; 690 compounds, 22% hits; AID 1508646, 2021; active means clear falling dose curves in both reporters; inconclusive means both reporters move, but less clearly or upward; inactive means either reporter flat; the % is the FLuc reporter signal; further: potency means the concentration at half of the fitted maximal effect
# PMP22 HiBiT cnf = Cell-based HiBiT reporter assay to measure PMP22 protein expression in S16 Pmp22-HiBiT cells - Confirmatory screen | shares compounds with PMP22 txn prim | S16 Schwann cells Pmp22-HiBiT, luminescence, 48 h | Potency, µM (titrated, usually from 27.9 µM), inactives show at the highest dose activity change, negative = inhibition, most hits filed as inhibitors | 95 tested, under 10 active
# Target sequence (P25094 whole entry, looked up): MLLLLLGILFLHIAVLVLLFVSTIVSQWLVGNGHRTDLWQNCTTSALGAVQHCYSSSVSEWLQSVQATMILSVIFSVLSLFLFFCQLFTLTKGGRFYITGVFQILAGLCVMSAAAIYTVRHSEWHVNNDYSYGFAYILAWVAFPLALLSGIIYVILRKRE
# * hit, by the source's call; i = inactive; ? = inconclusive; · = no result given. Unless noted, the call rests on the fitted dose curve; in most records, active means well fitted curve in the direction sought with a large enough effect; inconclusive means small, poorly fitted or top-dose-only effect, or another doubt; inactive means no such curve, though single readings can be large; an effect the other way counts as inactive or inconclusive.
SMILES,p53null 32C kill,PMP22 txn prim,OvCa metastasis,pS6 MEF inh,S16 viability,p53null 39C kill,NLuc sat counter,NLuc Km ctr,FLuc ctr PMP22,S16 viab conf,PMP22 txn conf,others
Cc1ccc(C)c(CN2C(=O)C(=O)c3ccccc32)c1,1%,?,1%,2.9µM*,?,-8%,·,·,·,·,·,
CCCCCOC(=O)Nc1nc(=O)n([C@@H]2O[C@H](C)[C@@H](O)C2O)cc1F (stereo not given in full),·,·,5%,·,·,·,·,·,·,·,·,
COc1cc(C2c3c(oc4ccccc4c3=O)C(=O)N2Cc2ccccc2Cl)ccc1O (stereo not given),-23%,11µM*,10%,3%,3%,?,-9%,-4%,4%,-8%,?,
COc1cc(Cl)c(NS(=O)(=O)c2cc(-c3cc(C)no3)ccc2OC)c(OC)c1,21%,-24%,5%,?,0%,-7%,·,·,·,·,·,
COc1ccc(C)cc1NC(=O)Cn1c(=O)cc(C)c2c(C)nn(C)c21,0%,7.6µM*,1%,-3%,-13%,-12%,-3%,0%,1%,-14%,?,
CCOC(=O)c1cc2c(=O)n3ccccc3nc2n(C)c1=NC(=O)c1c(-c2c(F)cccc2Cl)noc1C,1%,2.1µM*,3%,-12%,0%,3%,?,-17%,5%,12%,-17%,
CCc1ccc(CNC(=O)CSc2c3c(nc4ccc(Cl)cc24)CCCC3)cc1,4%,6.2µM*,-6%,0%,-1%,5%,-8%,?,5%,4%,?,
O=C(Cn1c(=O)c2ccccc2n(CC(=O)Nc2ccccc2F)c1=O)NCCc1ccccc1,5%,-7%,i,-12%,0%,9%,·,·,·,·,·,
Cc1cccc(CCNc2ncnc3onc(-c4ccc(Cl)cc4)c23)c1,16%,19µM*,i,1%,-19%,16%,-1%,-1%,-6%,?,?,
COc1ccc(-c2nc3n(n2)C(c2ccc(OC)cc2)C(C(=O)Nc2cccnc2)=C(C)N3)cc1 (stereo not given),7%,?,4%,4%,22%,-10%,·,·,·,·,·,
CCCCNC(=O)CSc1nc2n[nH]c(C)c2c(=N)n1-c1cccc(C)c1,23%,-23%,i,1%,-10%,0%,·,·,·,·,·,
O=C1CC(c2cccc(Cl)c2Cl)c2cc3c(cc2N1)OCCO3 (stereo not given),25%,16µM*,i,-13%,-17%,0%,-11%,?,-3%,-7%,-32%,
Cc1ccc(CNC(=O)CCc2nnc3n(C)c(=O)c4sccc4n23)cc1,-17%,-9%,i,0%,11%,-8%,·,·,·,·,·,
C[N+]1(C)[C@@H]2CC(OC(=O)[C@H](CO)c3ccccc3)C[C@H]1[C@H]1O[C@@H]12 (stereo not given in full),·,·,10%,·,·,·,·,·,·,·,·,
COc1ccccc1CNC(=O)CSCc1nc(-c2ccc(OC)c(OC)c2)oc1C,-8%,-12%,3%,-17%,-26%,-11%,·,·,·,·,·,
CCN(Cc1ccccc1)Cc1c(O)ccc2oc(C)c(C(=O)Nc3ccc(C)cc3C)c12,13%,?,i,?,?,11%,·,·,·,·,·,
Cc1cccc(-n2c(=O)c3c(c4cc(C)ccc4n3C)n(CC(=O)NCCC3=CCCCC3)c2=O)c1,-2%,?,2%,-6%,0%,-14%,2%,12%,5%,?,17µM*,PMP22 HiBiT cnf=4%
COc1ccccc1N1CCN(c2ncnc3c2cnn3-c2cc(Cl)ccc2C)CC1,?,8.4µM*,-5%,3%,?,5%,?,?,3%,?,?,
